High-throughput results from PubChem.
In the library only some 2.8% were active in any assay of this set; here they are far more common.
ERa coact inh = ERα–SRC-1 coactivator interaction inhibitors, primary screen, biochemical, TR-FRET, ERα LBD, estradiol-bound; Estrogen receptor (Homo sapiens), P03372; TR-FRET ER-alpha LBD / SRC-1 peptide; inhibition, % at 25.6 µM; 1.7% of 86,000 active; in the data active means inhibition above about 50%
Target sequence (P03372 whole entry, looked up, the tested form may be a part): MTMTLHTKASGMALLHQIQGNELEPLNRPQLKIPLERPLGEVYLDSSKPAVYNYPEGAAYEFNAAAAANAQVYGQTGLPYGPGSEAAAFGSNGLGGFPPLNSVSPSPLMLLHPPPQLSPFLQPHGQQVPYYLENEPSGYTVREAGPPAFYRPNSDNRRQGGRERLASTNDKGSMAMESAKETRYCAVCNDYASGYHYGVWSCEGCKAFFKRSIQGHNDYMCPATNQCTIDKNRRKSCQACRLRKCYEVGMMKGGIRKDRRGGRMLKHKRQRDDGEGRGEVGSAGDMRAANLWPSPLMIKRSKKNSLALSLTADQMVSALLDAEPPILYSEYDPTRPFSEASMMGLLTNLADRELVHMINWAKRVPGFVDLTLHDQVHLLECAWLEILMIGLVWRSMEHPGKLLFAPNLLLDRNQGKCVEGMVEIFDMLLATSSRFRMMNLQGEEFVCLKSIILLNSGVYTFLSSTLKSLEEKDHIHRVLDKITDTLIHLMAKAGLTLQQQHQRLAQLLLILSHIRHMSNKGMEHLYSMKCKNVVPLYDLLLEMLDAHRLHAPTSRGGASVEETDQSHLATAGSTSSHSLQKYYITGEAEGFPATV
Smad3 FoxH1 inh = Smad3/FoxH1 peptide binding inhibitors, primary screen, biochemical, TR-FRET. Mothers against decapentaplegic homolog 3 (Homo sapiens), P84022. TR-FRET Smad3/Dy647-FoxH1 peptide binding, europium anti-His. inhibition, % at 25 µM. 0.29% of 88,000 active;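 active means compounds that reduce the energy-transfer binding signal between the protein and its labelled peptide by more than half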
MRP resist rev = reversal of MRP1-mediated doxorubicin resistance, primary screen, H69AR cells, doxorubicin co-treatment; AID 602, 2007; differential viability (reversal), % at 10 µM; H69AR cells + 2 uM doxorubicin, CellTiter-Glo, 72 h; 0.04% of 85,000 active;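 active means viability drop by adding the cancer drug above about 55%, with treated viability meeting a 40% cutoff, limit read from the data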;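 further: larger differential means the compound sensitizes cells more to doxorubicin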
ERb coact inh = inhibitors of ERβ-SRC1 coactivator interaction, primary screen, biochemical, TR-FRET, ERβ LBD, SRC-1 peptide; Estrogen receptor beta (Homo sapiens), Q92731; TR-FRET ER-beta LBD / SRC1-Cy5 peptide binding; receptor agonist-loaded with 1 µM estradiol; inhibition, % at 25.6 µM; 1.3% of 86,000 active;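 active means compounds whose percent inhibition of the receptor-coactivator binding signal exceeds about 50% in the single-dose screen, limit read from the data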
MRP-1 activ = H69AR viability gain despite doxorubicin, primary screen, MRP-1 activator project, H69AR cells, CellTiter-Glo; viability rescue; viability increase, % at 10 µM; 0.61% of 140,000 active; AID 799, 2007;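 active means viability gain under doxorubicin at or above a set limit, the compound median plus 3 SD, cut at about 4.7% in these data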;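 further: MRP-1 overexpressing cells given doxorubicin 25 µM after compound pretreatment; 18-22 h compound pretreatment then 72 h with doxorubicin before readout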
ERa coact pot = enhancers of ERα–SRC-1 coactivator binding, primary screen, biochemical, TR-FRET, ERα LBD, low estradiol. 1.3% of 86,000 active. TR-FRET ERalpha-LBD/SRC-Cy5 coactivator binding, 2 h; 100 = basal binding, no effect. coactivator binding (% of control), % at 25.6 µM; in the data active means activity above about 200%;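 further: binding measured in presence of low estradiol as agonist stimulus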
Hits are given with their value; 0 = inactive; - = no result given; [ ] = another dose, or the depositor's remark.

SMILES	ERa coact inh	Smad3 FoxH1 inh	MRP resist rev	ERb coact inh	MRP-1 activ	ERa coact pot
COc1cccc(CNC(=O)c2nnn(CC(=O)Nc3ccc(C)c(C)c3)c2N)c1	0	0	0	0	0	287
O=c1cc(-c2ccccc2Cl)oc2c([N+](=O)[O-])c(O)cc(O)c12	-	-	-	-	6.5	-
COC(=O)C1=C(C)NC(C)=C(C(=O)OC)C1c1ccc2ccccc2n1	0	0	0	0	0	0
Nc1ccc(N=Nc2c(S(=O)(=O)O)cc3ccccc3c2S(=O)(=O)O)cc1	-	0	-	-	-	-
c1ccc(-c2csc3nnc(SCc4ccc5c(c4)OCCO5)n23)cc1	-	-	-	-	0	-
COc1ccc(-c2nnc3sc(COc4ccc(C)cc4)nn23)cc1	0	0	0	0	0	0
CN(C)C(=O)c1ccccc1-c1ccccc1	0	0	0	0	0	240.9
CC(=O)C=NCC(=O)O	-	0	-	-	-	-
CN(Cc1ccccc1)c1oc(COc2ccccc2F)nc1C#N	0	0	0	0	7.4	0
C=CCn1c(COc2cccc(C)c2)nnc1SCC(=O)NC(=O)NCc1ccco1	61	0	0	0	0	0
NC1=NC(=Nc2cccc(Cl)c2)c2ccccc21	-	-	-	-	0	-
Cc1ccc2oc(-c3cccc(NC(=O)c4cc(-n5cnnc5)ccc4Cl)c3)nc2c1	0	0	0	0	0	245
O=C(CCCn1c(=S)[nH]c2ccccc2c1=O)N1CCN(c2cccc(Cl)c2)CC1	92	0	0	54[fluorescence artefact?]	0	0
Cc1ccc(C(=O)Nc2nc3ccccc3n2CCN2CCCC2)cc1	0	0	0	0	0	284[fluorescence artefact?]
COc1ccc(CNc2nc3c(c(=O)n(Cc4ccc(Cl)cc4)c(=O)n3C)n2C)cc1	0	0	0	0	5.5	0
Cc1cccc(C(=O)NNC(=O)c2ccc(-c3ccccc3)cc2)c1	-	-	-	-	0	-
Cc1ccc(NC(=O)C(OC(=O)c2ccc(C=O)cc2)c2ccccc2)cc1Cl (stereo not given)	-	-	-	-	0	-
COc1ccc(-c2ccc(-c3noc(-c4ccccc4F)n3)c(OC)n2)cc1	0	0	0	0	0	241[fluorescence artefact?]
COc1ccc(-c2nc(-c3cccc(C)c3)no2)cc1OC	0	0	0	0	5.5	0
O=C(CSc1nnc(-c2ccccc2)c(-c2ccccc2)n1)NCc1ccco1	0	0	0	0	0	0
COc1cc(-c2noc(-c3cccc(Cl)c3)n2)cc(OC)c1OC	0	0	0	0	0	233.0
O=C(NC(=S)NC(c1ccccc1)c1ccncc1)c1ccccc1 (stereo not given)	-	-	-	-	0	-
Cn1c2ccccc2c2nnc(SCc3ccc4nonc4c3)nc21	55.0[fluorescence artefact?]	0	0	0	0	0
COc1ccc(-c2nnc(-c3ccc(N(C)C)cc3)o2)cc1	0	0	0	0	0	0
Cc1nn(CCO)c2nc(-c3cccs3)cc(C(F)(F)F)c12	-	-	-	-	0	-
SMILES	ERa coact inh	Smad3 FoxH1 inh	MRP resist rev	ERb coact inh	MRP-1 activ	ERa coact pot
O=C(O)[C@@H](c1ccccc1)[C@@H](C(=O)O)c1ccccc1	-	0	-	-	-	-
Cn1c(=O)[nH]c(=O)c2c1nc(CN1CCN(c3ccc(F)cc3)CC1)n2CCCc1ccccc1	0	0	0	0	0	0
CCn1c(SCC(=O)Nc2cc(C)on2)nc2sc3c(c2c1=O)CCCC3	0	0	0	0	0	0
COc1nc(-c2ccccc2)ccc1-c1noc(-c2ccccc2)n1	0	0	0	0	0	0
Cc1cc(Cl)ccc1OCC(=O)OC(C)C(=O)N(C)C (stereo not given)	51.4	0	0	57.3	0	0
CC(C)[C@H](N=Cc1ccccc1O)C(=O)O	-	0	-	-	-	-
Cc1cccc(-c2cc3nc(-c4ccccc4)cc(N4CCC5(CC4)OCCO5)n3n2)c1	0	0	0	0	0	0
COc1ccc(-c2n[nH]c(=S)n2/N=C/C=C/c2ccccc2OC)cc1	-	-	-	-	0	-
CCOC(=O)c1cccnc1SC(CC)C(=O)NCc1ccco1 (stereo not given)	0	0	0	0	0	0
c1ccc(C2(Cn3ccc4ccccc43)OCCO2)cc1	99[fluorescence artefact?]	0	0	0	0	0
CCNc1oc(-c2cccc3ccccc23)nc1C#N	0	0	0	0	7.3	0
CCn1c(CSCc2ccc(F)cc2)nnc1SCC(=O)N1CCN(c2ccccc2)CC1	-	-	-	-	0	-
Nc1ccc(C(O)(C(F)(F)F)C(F)(F)F)cc1	0	0	0	0	0	0
c1ccc(OCc2nn3c(-c4n[nH]c5c4CCC5)nnc3s2)cc1	66.7[fluorescence artefact?]	0	0	60.6[fluorescence artefact?]	-	0
CCOC(=O)c1cc(NC(=O)Nc2ccccc2OC)c(C)nc1C	0	0	0	0	0	0
S=C(NCc1ccccn1)Nc1cccc(Cl)c1	-	-	-	-	0	-
Cc1ccc(CN(Cc2cc3cc(C)ccc3[nH]c2=O)C(=O)N2CCOCC2)cc1	0	0	0	0	0	484
CCC(CC)C(=O)NCc1ccc2c(c1)cc(C)n2C	-	-	-	-	0	-
O=C(O)c1cccc(N2C(=O)C3CC=C(Cl)CC3C2=O)c1 (stereo not given)	0	0	0	0	10.3	0
Cc1cc(NC(=O)CSc2nc(C(C)C)nc3sc4c(c23)CCCC4)no1	0	0	0	0	0	206[fluorescence artefact?]
O=C(Nc1ccc(N2CCCC2)cc1)c1ccccc1F	96[fluorescence artefact?]	0	0	80[fluorescence artefact?]	0	0
COc1ccc2c(c1)-c1nc(/N=C/c3ccc(O)c(OC)c3)sc1CC2	-	-	-	-	0	-
CN(C)c1ccc(-c2nnc(-c3ccc(S(=O)(=O)C(F)F)cc3)o2)cc1	54.6[fluorescence artefact?]	0	0	0	0	241.1
[O-][n+]1c(CN2CCCCC2)nc2cccc3c2c1-c1ccccc1-3	-	0	-	-	-	-
Cc1nn(-c2ccc(Cl)cc2)c2sc(C(=O)N3CCN(C(=O)c4ccco4)CC3)cc12	0	0	0	0	-	0
SMILES	ERa coact inh	Smad3 FoxH1 inh	MRP resist rev	ERb coact inh	MRP-1 activ	ERa coact pot
O=C(Nc1ccc2nc(-c3ccco3)c(-c3ccco3)nc2c1)NC1CC1	100[fluorescence artefact?]	0	0	109[fluorescence artefact?]	0	0
N#C[C@H](C(=O)O)C(c1c(Cl)cccc1Cl)[C@H](C#N)C(=O)O	-	0	-	-	-	-
CC(=O)Oc1ccc(C(=O)Nc2ccc3c(c2)C(=O)N(CCC(=O)O)C3=O)cc1	0	0	0	0	0	708.7[fluorescence artefact?]
CCOC(=O)c1c(NC(=O)c2cccs2)sc2c1CCC2	0	0	0	0	-	262.5[fluorescence artefact?]
O=C(O)CN(CC(=O)O)c1ccccc1	-	0	-	-	-	-
Cc1ccc(-n2c(SCC(=O)NCc3ccco3)nnc2-c2cccnc2)cc1	0	0	0	0	0	0
CCCc1cc(=O)oc2cc(OCC(=O)Nc3ccc4c(c3)OCCO4)ccc12	0	0	0	0	0	216[fluorescence artefact?]
